Screening data deposited in PubChem BioAssay by several laboratories.
Compounds with a hit are over-represented: about 32% of the library has one in this group of screens.
PostGolgi yeast = growth inhibition of a yeast mutant, post-Golgi transport screen; post-Golgi transport phenotypic cell assay; inhibition, % at 10 µM; 98,000 compounds, 0.9% hits; AID 739;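 further: yeast cells grown in 1536-well plates; yeast grown about 18 h at 30C before absorbance read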
CYP2C19 act = cytochrome P450 2C19 (human) activation. P33261. recombinant CYP2C19, luciferin-H EGE luminescence; active compounds read high; 0 = fully inhibited enzyme, 1 = untreated enzyme. AID 1025. 96,000 tested, under 10 active. activation factor at 5 µM;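 active means activation factor of at least 2 at 5 µM in the primary screen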;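 further: 0 = wells with 2.5 mM tranylcypromine and 1 = vehicle-only wells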
CYP2C9 activ = increases human cytochrome P450 2C9 activity; P11712; recombinant CYP2C9, luciferin-H conversion, luminescence; active compounds read high; factor 1 = untreated enzyme, 0 = blocked; activation factor at 5 µM; 96,000 compounds, 1.4% hits; AID 1024;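 active means activation factor of 2 or more for CYP2C9 at a 5 µM dose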;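 further: 0 = sulfaphenazole-blocked wells and 1 = vehicle-only wells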
Target sequence (P11712 whole entry, looked up): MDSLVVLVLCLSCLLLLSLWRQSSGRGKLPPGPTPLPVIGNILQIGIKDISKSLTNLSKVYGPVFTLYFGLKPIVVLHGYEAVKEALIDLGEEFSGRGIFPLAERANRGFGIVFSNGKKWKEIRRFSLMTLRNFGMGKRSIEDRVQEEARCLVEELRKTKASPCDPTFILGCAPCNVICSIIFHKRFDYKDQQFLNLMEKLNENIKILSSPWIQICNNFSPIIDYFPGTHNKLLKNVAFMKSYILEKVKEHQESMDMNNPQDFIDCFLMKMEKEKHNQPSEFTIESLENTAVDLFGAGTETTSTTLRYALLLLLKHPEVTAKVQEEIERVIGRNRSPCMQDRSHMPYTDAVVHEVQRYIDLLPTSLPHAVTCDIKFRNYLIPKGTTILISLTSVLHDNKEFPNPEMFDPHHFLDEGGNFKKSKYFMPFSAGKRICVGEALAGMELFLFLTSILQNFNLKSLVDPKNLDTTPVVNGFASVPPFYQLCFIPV
CYP2C9 inh = inhibitors of human CYP2C9; CYP2C9 Supersomes, luciferin-H conversion, luminescence; inhibition, % at 5 µM; P11712; 96,000 compounds, 20% hits; AID 777;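 active means blocking of liver enzyme CYP2C9 beyond about 50% at 5 µM, limit read from the data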
CYP2C19 inh = blocks human cytochrome P450 2C19; AID 778; inhibition, % at 5 µM; 96,000 compounds, 21% hits; CYP2C19 Supersomes, luciferin-H EGE luminescence, 30 min; P33261;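 active means CYP2C19 inhibition above a set limit at 5 µM in the primary screen, cut at about 50% in these data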;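 further: plate controls were negative control wells for no effect and 2.5 mM tranylcypromine positive control for full effect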
PostGolgi ctrl = inhibits growth of the yeast control strain; 98,000 compounds, 5% hits; AID 738; inhibition, % at 10 µM; efflux-deficient yeast background strain, growth absorbance A615, 16 h
* = called active by the depositor; · = no result given. Unless noted, no stated cut-off is given here; in the data, active means inhibition above about 30%; inactive means the rest.

SMILES	PostGolgi yeast	CYP2C19 act	CYP2C9 activ	CYP2C9 inh	CYP2C19 inh	PostGolgi ctrl
COc1ccccc1C(=O)Nc1ncc2c(n1)CC(c1ccco1)CC2=O (stereo not given)	4	0.4	0.7	29	56*	-7
CCCCCCOC(=O)Cc1c(C)nc(-c2ccccc2)[nH]c1=O	-8	0.8	1	-2	22	34*
Cc1ccc(S(=O)(=O)c2cc3c(=O)n4cccc(C)c4nc3n(Cc3ccco3)c2=N)cc1C	·	0.8	0.6	38	21	·
CCOc1ccc(CC2c3cc(OCC)c(OCC)cc3CCN2C(=O)c2cc(OC)c(OC)c(OC)c2)cc1OCC (stereo not given)	-1	0.3	0.4	60*	65*	6
COc1ccc(-n2c(C)nn(C)c2=O)cc1	5	1	1	-3	3	-7
Cc1cc(C)c2c(=O)n(CC(=O)N3CCC(Cc4ccccc4)CC3)sc2n1	-1	1	0.6	40	-3	45*
O=C1OC(c2ccc(Cl)cc2)/C(=C(/O)c2ccccc2)C1=O (stereo not given)	8	1.1	0.5	53*	-7	1
O=C(Nc1ccccc1)N(CCCN1CCOCC1)Cc1cccs1	2	0.9	1	4	14	6
Cc1cccc(CSCCNC(=O)c2ccc(N(C)S(=O)(=O)c3ccccc3)cc2)c1	1	0.4	0.1	89*	61*	21
O=S(=O)(NCCc1csc(-c2cccnc2)n1)c1cccs1	5	0.1	0.3	66*	94*	-2
CCc1[nH]nc2c1C(c1ccncc1)C(C#N)=C(N)O2 (stereo not given)	4	0.4	0.3	69*	59*	4
CC1Cc2ccccc2N1S(=O)(=O)c1cnc[nH]1 (stereo not given)	1	0.1	0	98*	92*	0
CCOC(=O)C1C(=O)C=C(c2ccc(NS(C)(=O)=O)cc2)CC1c1ccco1 (stereo not given)	6	0.8	0.2	75*	21	1
O=C(CCc1ccccc1)Nc1ccncc1	22	0.1	0.2	83*	86*	-2
O=C1c2ccccc2C(Nc2ccccc2F)N1c1cccnc1 (stereo not given)	-6	0.6	0.8	16	36	0
CCC(C)C1C(C#N)=C(N)OC2=C1C(=O)CC(C)(C)C2 (stereo not given)	-3	·	·	·	·	15
COC(=O)c1cc2ccsc2n1Cc1nc(-c2cccc(Cl)c2)oc1C	-2	0.5	0	99*	52*	5
O=C(CN1CCN(Cc2ccccc2Cl)C1=O)NC1CCCCCCC1	-2	0.3	1.1	-7	72*	22
COc1ccccc1C1C(C(N)=O)=C(C)Nc2nc(-c3ccc(Cl)cc3)nn21 (stereo not given)	9	0.6	0.9	6	41	8
O=C(Nc1ccc(Cl)c(Cl)c1)OCc1cncs1	5	0	0	97*	99*	1
CCCCc1ccc(C2C(C#N)=C(N)SC(N)=C2C#N)s1	4	0.3	0	99*	68*	4
FC(F)(F)c1cc(-c2ccco2)nc(NCc2ccccc2)n1	2	0.9	0.6	36	14	19
CCC(c1nnc(SCc2nc3ccccc3s2)n1Cc1ccccc1)N(C)C (stereo not given)	-3	0.2	0.3	74*	81*	27
CCN(CC)CC(=O)Nc1ccc2c(c1)N(C(=O)CN(CC)CC)c1ccccc1CC2	1	0.9	0.3	70*	12	6
O=C(C1c2ccccc2C(=O)N2CCc3ccccc3C12)N1CCN(Cc2ccccc2)CC1 (stereo not given)	20	1	1	3	-2	2
SMILES	PostGolgi yeast	CYP2C19 act	CYP2C9 activ	CYP2C9 inh	CYP2C19 inh	PostGolgi ctrl
CN(C(=O)COC(=O)CNS(=O)(=O)/C=C/c1ccccc1)C1CCS(=O)(=O)C1 (stereo not given)	-1	1	0.9	8	-2	10
Cc1cc(C)cc(C(=O)N2CC(C)OC(C)C2)c1 (stereo not given)	5	1	0.1	88*	0	-1
CCC(C(=O)Nc1cc(C)on1)c1ccccc1 (stereo not given)	3	0.3	0.5	54*	65*	-11
COc1cccc(C2=CC(c3ccccc3)n3nnnc3N2)c1 (stereo not given)	-2	0.2	0.2	79*	82*	5
O=C(CN1C(=O)NC2(CCCc3ccccc32)C1=O)NCc1ccco1 (stereo not given)	-2	1	0.2	78*	-1	5
COc1ccc(S(=O)(=O)N2CCCC(C(=O)NCc3ccncc3)C2)cc1 (stereo not given)	-1	0	0	99*	99*	2
Cc1ccc(C)c(NC(=S)NCc2cccn2C)c1	-2	0.7	1.3	-33	29	1
CCOC(=O)CNC(=O)C1c2ccccc2C(=O)N(c2ccc(OC)cc2)C1c1ccc(OC)cc1 (stereo not given)	-6	0.8	0.8	20	20	8
O=C(O)CCc1nn2cc(-c3ccccc3)nc2[nH]c1=O	1	·	·	·	·	11
COc1ccc(-c2onc3ccc(Cl)cc23)cc1	-6	0.9	0.8	22	15	2
Cc1cc(NC(=O)CCC(=O)N(Cc2cccs2)C(C(=O)NC2CCCC2)c2ccncc2)no1 (stereo not given)	8	0.3	0.2	84*	69*	-2
CCOC(=O)CSc1nnc(-c2ccccc2)c(=O)[nH]1	-1	1.1	1.1	-8	-12	-4
CC1CCc2nn(CC(=O)N3CCc4ccccc43)cc2C1 (stereo not given)	-1	0.7	0.8	23	26	10
O=C(CN1C(=O)c2ccccc2S1(=O)=O)NC1CCCCCC1	5	0.3	0.9	12	66*	4
COC(=O)C1=C(CSc2nncn2C)NC(=O)NC1c1cc(C)ccc1C (stereo not given)	17	1	1.1	-8	2	1
COC(=O)c1cc(CN2CCN(c3ccccc3C)CC2)ccc1O	-1	0.6	0.5	51*	41	33*
O=C(CCc1n[nH]c(=O)[nH]c1=O)N1CCCCC1	1	1.1	1	0	-11	1
CC1(C)CC(=O)C2=C(C1)N(c1ccccc1)C(N)=C(C#N)C2c1ccccc1 (stereo not given)	4	·	·	·	·	5
C1CCc2nnc(-c3nnc4n3CCCCC4)n2CC1	-3	1.2	1.1	-12	-16	1
COC(=O)C1=C(C(=O)OC)SC(=C2C(=S)C(C)(C)N(C(=O)C3CC3)c3ccccc32)S1	-6	0.3	0.2	78*	69*	9
Cc1cc(C(=O)N(C)Cc2ccc(Br)cc2)no1	-2	0.1	0.7	31	92*	0
O=C(CC1=NC2(CCCC2)Cc2ccccc21)N1CCOCC1	4	0.8	0.8	19	18	13
O=c1n(S(=O)(=O)c2cccc3cccnc23)c2ccccc2n1S(=O)(=O)c1cccc2cccnc12	-5	0.8	0.5	48	17	2
CCN(CC)c1cc(Oc2ccccc2)ncn1	-4	0.2	0.7	31	80*	-2
CCc1noc(C)c1C(=O)Nc1sc(C(=O)N(C)C)c(C)c1C(=O)OC	-5	0.5	0.4	60*	46	3
